In PubChem BioAssay (EPA / NIEHS):
Inconclusive results are not listed. The source made the active and inactive calls. How the source made its calls, unless noted: active means hit-call score of the fitted dose curve at least 0.9, where 1 is the maximum; inactive means score below 0.9.

Experiments:
[1] = IUF_NPC1_viability_72hr: Viability Assessment at 72 hours in the Leibniz Research Institute for Environmental Medicine (IUF) Neural Progenitor Cell Proliferation Assay (NPC1) (AID 2284209)
Outline: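 Viability was measured by resazurin-to-resorufin fluorescence (alamar blue) after 72 h of continuous exposure without compound renewal. Each well held one hNPC sphere (gestational week 16-19 fetal cortex, 0.25-0.35 mm) cultured in EGF/FGF proliferation medium at 37C and pH 7.2-7.6.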

[2] = CCTE_Mundy_HCI_Cortical_Synap_Neur_Matur_BPCount: CCTE's Synaptogenesis and Neurite Maturation Assay in rat cortical cells for Branch Point Count, Mundy Lab (AID 2284211)
Outline: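 HCI read-out of branch points from MAP2/synaptophysin/Hoechst immunofluorescence; rat cortical cultures, AraC DIV 5, dosing DIV 7, fixed DIV 12; fit in positive direction vs DMSO baseline.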

[3] = CCTE_Mundy_HCI_Cortical_NOG_NeuriteCount: CCTE's Neurite Outgrowth Assay in rat cortical cells for Neurite Count, Mundy Lab (AID 2284212);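 further: cells fixed about two days after chemical exposure began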
Outline: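 Rat cortical primary cells; compound added 2 h post-plating, 1/10 dilution of working solution. Anti-betaIII-tubulin/AF488 ICC; ArrayScan neurite count vs DMSO.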

[4] = CCTE_Mundy_HCI_Cortical_NOG_NeuriteLength: CCTE's Neurite Outgrowth Assay in rat cortical cells for Neurite Length, Mundy Lab (AID 2284213)
Outline: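 First, rat primary cortical cells were plated and, 2 h later, given test chemical as a 1/10 dilution. Finally, βIII-tubulin immunostaining enabled automated imaging of neurite length.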

[5] = CCTE_Mundy_HCI_Cortical_Synap_Neur_Matur_NeuriteLength: CCTE's Synaptogenesis and Neurite Maturation Assay in rat cortical cells for Neurite Length, Mundy Lab (AID 2284214)
Outline: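 Neurite length quantified by automated high-content imaging of MAP2, synaptophysin and Hoechst staining. Rat cortical cells received chemical from DIV 7 to DIV 12 […], glial growth arrested by AraC at DIV 5; DMSO baseline.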

[6] = CCTE_Mundy_HCI_Cortical_Synap_Neur_Matur_NeuriteSpotCountPerNeuron: CCTE's Synaptogenesis and Neurite Maturation Assay in rat cortical cells for Neurite Spot Count per Neuron Count, Mundy Lab (AID 2284215)
Outline: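 Rat primary cortical cells received AraC at DIV 5, then chemicals with a media change at DIV 7, and were fixed at DIV 12. Synaptophysin puncta on MAP2-stained neurites per neuron were counted by high-content imaging, fitted relative to DMSO.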

[7] = CCTE_Mundy_HCI_Cortical_Synap_Neur_Matur_SynapseCount: CCTE's Synaptogenesis and Neurite Maturation Assay in rat cortical cells for Synapse Count, Mundy Lab (AID 2284218)
Outline: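 High-content imaging of synaptophysin puncta per MAP2-positive neuron (Hoechst nuclei) in rat cortical cells exposed DIV 7–12 after glial arrest with AraC at DIV 5; decrease relative to DMSO scored.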

[8] = CCTE_Mundy_HCI_hN2_NOG_NeuriteCount: CCTE's Neurite Outgrowth Assay in human hN2 cells for Neurite Count, Mundy Lab (AID 2284219; active means hit-call score of the fitted dose curve at least 0.9, where 1 is the maximum)
Outline: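 In this morphology assay, hNP1-derived neurons received test chemical 2 h post-plating and were fixed two days later in warm paraformaldehyde/sucrose containing Hoechst 33342. Neurites, labelled by rabbit anti-βIII-tubulin (1:800) and Alexa Fluor-488 (1:500), were counted automatically.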

[9] = CCTE_Mundy_HCI_hN2_NOG_NeuriteLength: CCTE's Neurite Outgrowth Assay in human hN2 cells for Neurite Length, Mundy Lab (AID 2284220; active means hit-call score of the fitted dose curve at least 0.9, where 1 is the maximum)
Outline: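 Read-out is neurite length from high-content imaging of βIII-tubulin/Alexa Fluor-488-labelled neurons, referenced to DMSO controls.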

[10] = CCTE_Mundy_HCI_hN2_NOG_NeuronCount: CCTE's Neurite Outgrowth Assay in human hN2 cells for Neuron Count, Mundy Lab (AID 2284221; active means hit-call score of the fitted dose curve at least 0.9, where 1 is the maximum)
Outline: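 Read-out is the number of betaIII-tubulin-positive neurons imaged by automated high-content analysis, with DMSO as negative control.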

[11] = CCTE_Mundy_HCI_Cortical_Synap_Neur_Matur_NeuriteCount: CCTE's Synaptogenesis and Neurite Maturation Assay in rat cortical cells for Neurite Count, Mundy Lab (AID 2284222);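 further: exposure from day 7 to day 12 in vitro with readout at day 12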
Outline: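 Chemical exposure runs DIV 7–12 in rat cortical cultures, glia suppressed by AraC at DIV 5; measurement is at DIV 12. Imaging-derived neurite counts are fitted against DMSO baseline.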

[12] = CCTE_Mundy_HCI_Cortical_Synap_Neur_Matur_CellBodySpotCount: CCTE's Synaptogenesis and Neurite Maturation Assay in rat cortical cells for Cell Body Spot Count, Mundy Lab (AID 2284223)
Outline: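 Rat primary cortical cultures received AraC at DIV 5 to arrest glia, were dosed with chemical at DIV 7 with media change, and were fixed at DIV 12 (288.33 h). Synaptophysin puncta on MAP2-positive cell bodies per neuron were counted by high-content imaging versus DMSO.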

[13] = CCTE_Mundy_HCI_Cortical_NOG_BPCount: CCTE's Neurite Outgrowth Assay in rat cortical cells for Branch Point Count, Mundy Lab (AID 2284237)
Outline: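 Measured 50.33 h after dosing, this morphology endpoint uses rat primary cortical cultures labelled for betaIII-tubulin. Branch points are quantified by high-content imaging, with DMSO as negative control and baseline.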

[14] = CCTE_Mundy_HCI_hNP1_Casp3_7: CCTE's Caspase-Glo 3/7 Assay in human neuroprogenitor cells for Apoptosis, Mundy Lab (AID 2284240)
Outline: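 Luminescent caspase-3/7 readout, 26.5 h post-dose, in human neural progenitor cells from WA09 embryonic stem cells. Cells grew 40–44 h at 37 °C, 5% CO2 before chemical addition. Activity analysed as signal increase over DMSO baseline.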

[15] = CCTE_Mundy_HCI_hNP1_CellTiter: CCTE's Cell Titer-Glo 2 Assay in human neuroprogenitor cells for Viability, Mundy Lab (AID 2284241; active means hit-call score of the fitted dose curve at least 0.9, where 1 is the maximum)
Outline: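 Viability read as luminescent ATP content (CellTiter-Glo, 30 min room temperature) twenty-four hours after dosing, relative to DMSO. Cells: WA09-derived hNP1 neuroprogenitors on poly-L-ornithine/laminin, plated 40 to 44 hours before chemical.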

[16] = CCTE_Mundy_HCI_Cortical_Synap_Neur_Matur_NeuronCount: CCTE's Synaptogenesis and Neurite Maturation Assay in rat cortical cells for Neuron Count, Mundy Lab (AID 2284242; active means hit-call score of the fitted dose curve at least 0.9, where 1 is the maximum)
Outline: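 Neuron counts come from automated high-content imaging of Hoechst nuclei and MAP2/synaptophysin immunostaining at DIV 12, with loss of signal judged against DMSO. Cultures of rat cortical cells had glial growth arrested by AraC at DIV 5; chemical exposure began DIV 7.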

[17] = IUF_NPC2c_oligodendrocyte_migration_120hr: Leibniz Research Institute for Environmental Medicine (IUF) 120-hour Neural Progenitor Cell Migration Assay for Oligodendrocyte Migration (NPC2c) (AID 2284297);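 further: O4-positive oligodendrocyte migration distance divided by radial glia migration distance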
Outline: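 Human fetal cortex-derived neural progenitor spheres (0.3 mm) were plated on poly-D-lysine/laminin in N2 differentiation medium and exposed to 7 concentrations for 120 h, with half-medium renewal at day 3. Oligodendrocyte migration distance was normalized to radial glia migration, relative to DMSO.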

[18] = IUF_NPC2a_radial_glia_migration_120hr: Leibniz Research Institute for Environmental Medicine (IUF) 120-hour Neural Progenitor Cell Migration Assay for Radial Glia Migration (NPC2a) (AID 2284298)
Outline: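 Single 0.3 mm primary human fetal-cortex (GW 16-19) NPC spheres were plated on poly-D-lysine/laminin in N2 differentiation medium and exposed from day 0 for 120 h, half-medium refreshed day 3. Migration distance came from Hoechst nuclei-density imaging, relative to DMSO.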

[19] = IUF_NPC2a_radial_glia_migration_72hr: Leibniz Research Institute for Environmental Medicine (IUF) 72-hour Neural Progenitor Cell Migration Assay for Radial Glia Migration (NPC2a) (AID 2284299)
Outline: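 Radial glia migration (µm, sphere core edge to migration front, four directions averaged) from brightfield images at 72 h; hNPC spheres differentiating on PDL/laminin in N2 medium, compound exposure at 7 concentrations from plating.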

[20] = IUF_NPC2b_neuronal_migration_120hr: Leibniz Research Institute for Environmental Medicine (IUF) 120-hour Neural Progenitor Cell Migration Assay for Neuron Migration (NPC2b) (AID 2284300)
Outline: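 Primary human fetal cortex neural progenitor spheres (0.3 mm) plated on poly-D-lysine/laminin in N2 differentiation medium, exposed 120 h with half-medium refresh at day 3. TUBB3-stained neuron distance from sphere core, normalized to radial glia migration, versus DMSO.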

[21] = IUF_NPC3_neuronal_differentiation_120hr: Leibniz Research Institute for Environmental Medicine (IUF) 120-hour Neuronal Differentiation Assay (NPC3) (AID 2284301)
Outline: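 hNPC spheres, PDL/laminin, DMEM/F12 3:1 + 1% N2, 37C, 5% CO2; 7 concentrations + solvent control, 5 d exposure, half-change day 3. Fix 120 h; TUBB3/Hoechst ICC, CNN neuron calling; % neurons vs nuclei, DMSO-normalized.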

[22] = IUF_NPC4_neurite_length_120hr: Leibniz Research Institute for Environmental Medicine (IUF) 120-hour Neuronal Morphology Assay for Neurite Length (NPC4) (AID 2284302)
Outline: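 hNPC spheres (0.3 mm, fetal brain GW 16-19) on PDL/laminin, DMEM:F12 3:1 + 1% N2, 37C 5% CO2; 7 concs + solvent control, day 0-5, half medium change d3; fix 120 h, TUBB3 ICC, mean neurite length um vs DMSO.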

[23] = IUF_NPC5_oligodendrocyte_differentiation_120hr: Leibniz Research Institute for Environmental Medicine (IUF) 120-hour Oligodendrocyte Differentiation Assay (NPC5) (AID 2284304; active means hit-call score of the fitted dose curve at least 0.9, where 1 is the maximum;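 further: primary human fetal neural progenitor spheres plated to migrate and differentiate; share of O4-positive cells among Hoechst nuclei found by CNN image analysis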)
Outline: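 Primary human fetal (GW 16-19) neural progenitor spheres (0.3 mm) plated on poly-D-lysine/laminin in N2 differentiation medium, exposed from day 0 for 120 h with half-medium refresh at day 3; O4-positive cells as percent of Hoechst nuclei, CNN-identified, versus DMSO.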

[24] = IUF_NPC2-5_cytotoxicity_72hr: Cytotoxicity Assessment at 72 hours in the Leibniz Research Institute for Environmental Medicine (IUF) Neural Progenitor Cell Migration and Differentiation Assay for Cytotoxicity (NPC2-5) (AID 2284306; active means hit-call score of the fitted dose curve at least 0.9, where 1 is the maximum;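 further: LDH release into supernatant measured by resorufin fluorescence marking membrane damage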)
Outline: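 hNPC spheres (0.3 mm), PDL/laminin, DMEM/F12 3:1 + 1% N2; cpd from d0, 7 concs + SC, DMSO max 0.1%; half-medium refresh d3. Readout: supernatant LDH via resorufin fluorescence (RFU), 72 h; gain-of-signal fit.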

[25] = IUF_NPC2-5_cytotoxicity_120hr: Cytotoxicity Assessment at 120 hours in the Leibniz Research Institute for Environmental Medicine (IUF) Neural Progenitor Cell Migration and Differentiation Assay (NPC2-5) (AID 2284307; active means hit-call score of the fitted dose curve at least 0.9, where 1 is the maximum)
Outline: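 Human fetal neural progenitor spheres (0.3 mm, GW 16-19 cortex) were plated on poly-D-lysine/laminin in N2 differentiation medium and exposed for 120 h, with half-medium refresh at day 3. LDH release into supernatant was read by resorufin fluorescence.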

[26] = IUF_NPC2-5_cell_number_120hr: Cell Number Assessment at 120 hours in the Leibniz Research Institute for Environmental Medicine (IUF) Neural Progenitor Cell Migration and Differentiation Assay (NPC2-5) (AID 2284308);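 further: count of Hoechst-stained nuclei in migration zone around plated human neural progenitor spheres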
Outline: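 Primary human fetal neural progenitor spheres (GW 16-19, 0.3 mm) plated on poly-D-lysine/laminin in N2 differentiation medium, exposed from day 0 for 120 h with half-medium refresh at day 3; Hoechst-positive nuclei counted in migration area versus DMSO control.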

[27] = IUF_NPC2-5_viability_120hr: Viability Assessment at 120 hours in the Leibniz Research Institute for Environmental Medicine (IUF) Neural Progenitor Cell Migration and Differentiation Assay (NPC2-5) (AID 2284312)
Outline: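 Human fetal neural progenitor spheres (0.3 mm) plated on poly-D-lysine/laminin in N2 differentiation medium, exposed 120 h with half-medium refresh at day 3. Viability by alamar blue resazurin fluorescence; 7 concentrations, DMSO max 0.1%.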

[28] = IUF_NPC1_cytotoxicity_72hr: Cytotoxicity Assessment at 72 hours in the Leibniz Research Institute for Environmental Medicine (IUF) Neural Progenitor Cell Proliferation Assay (NPC1) (AID 2284332; active means hit-call score of the fitted dose curve at least 0.9, where 1 is the maximum;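 further: rising LDH signal means more cytotoxicity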)
Outline: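 Cytotoxicity by LDH membrane-integrity assay on medium supernatants, fluorescence via resazurin reduction, after 3-day single exposure of primary hNPC spheres at 37C, pH 7.2-7.6 with growth factors. Fitted upward against baseline.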

Measured: outcome

C[C@H](CS)C(=O)N1CCC[C@H]1C(=O)O
inactive: all assays above
